This is an account of results in PubChem BioAssay (Tox21).

Each structure is given as a SMILES string. Activity calls are given as the source filed them. A call without a number means that no potency is given here. Calls come from the whole dose curve.

This test deals with Muscarinic acetylcholine receptor M1 (Homo sapiens) (UniProt P11229). As to the kind of experiment: Cholinergic receptor muscarinic 1 (CHRM1) small molecule agonists, cell-based qHTS assay (AID 1963589). Note: nearly all actives have a fitted effect of over 35% in size. Particulars: CHRM1-CHO cells, agonist mode, calcium flux fluorescence; series mostly up to 76.8 µM. The text has this: National Center for Advancing Translational Sciences [NCATS]
Muscarinic acetylcholine receptor M1 (Homo sapiens), sequence (P11229 whole entry, looked up): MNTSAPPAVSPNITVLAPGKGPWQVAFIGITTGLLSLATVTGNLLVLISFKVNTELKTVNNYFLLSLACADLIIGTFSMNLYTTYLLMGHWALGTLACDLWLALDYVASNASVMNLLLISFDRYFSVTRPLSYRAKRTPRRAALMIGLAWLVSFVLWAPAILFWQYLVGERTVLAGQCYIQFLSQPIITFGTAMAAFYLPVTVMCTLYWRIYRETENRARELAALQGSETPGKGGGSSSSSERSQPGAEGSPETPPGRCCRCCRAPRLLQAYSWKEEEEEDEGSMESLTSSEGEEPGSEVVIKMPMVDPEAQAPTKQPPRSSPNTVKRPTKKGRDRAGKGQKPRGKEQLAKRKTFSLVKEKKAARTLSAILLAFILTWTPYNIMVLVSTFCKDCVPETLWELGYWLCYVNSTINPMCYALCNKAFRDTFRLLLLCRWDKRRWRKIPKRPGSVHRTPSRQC
Division of Preclinical Innovation [DPI]
U.S. Environmental Protection Agency [EPA]
National Institutes of Environmental Health Sciences [NIEHS]
National Toxicology Program [NTP]
U.S. Food and Drug Administration [FDA]
The CHRM1 is a muscarinic receptor. This receptor plays a crucial role in learning and memory processes and has long been identified as a promising therapeutic target for the improvement of cognitive decline in Alzheimer's disease (AD). The CHRM1-CHO cell line stably expressing human muscarinic acetylcholine receptor M1 (CHRM1) can be used for screening agonists and antagonists of interactions between CHRM1 and its ligands. The CHRM1-CHO Calcium Flux Assay is a homogeneous fluorescence-based assay for detecting the intracellular calcium level using FDSS kinetic plate reader system.
CHRM1-CHO cells were dispensed at 1000 cells/3uL/well in 1536-well black-clear bottom plates using a Multidrop Dispenser. After the assay plates were incubated at a 37 C/5% CO2 incubator for 18 h, 3 uL of Dye Loading Buffer was transferred to the assay plate by a Flying Reagent Dispenser. The assay plates were incubated at 37 C for 1h. For agonist mode, 23 nL of compounds dissolved in DMSO, positive controls or DMSO only was transferred to the assay plate by a pin tool. […] Each test compound was measured at 15 concentrations in three independent runs.
`CCC(=O)OCc1ccccc1`: the Potency entry is “inactive”.

On to `CC1=NN(c2ccc(S(=O)(=O)O)cc2)C(=O)C1`, for which the Potency result was “inactive”.

In the case of `C=COCCOCCOCCOC=C`, the Potency entry is “inactive”.

Consider `CC(CO)Oc1ccccc1` (stereo not given), for which the Potency result is “inactive”.

With `CO[Si](CCCOCC1CO1)(OC)OC` (stereo not given), the Potency result is “inactive”.

`O=C1CC[C@H](C(=O)N2CCCCC2)N1`: the Potency result is “inactive”.

On to `Cc1ncc(CO)c(CN)c1O`, for which the Potency result is “inactive”.

In the case of `CC(=O)c1ccccc1O`, the Potency entry is “inactive”.

Consider `COC(/C=C(\C)CCC=C(C)C)OC`, for which the Potency result is “inactive”.

On to `Cc1c(C(=O)c2c[nH]n(C)c2=O)ccc(S(C)(=O)=O)c1C1=NOCC1`, for which the Potency result is “inactive”.

As for `O=C(NCC1CCCCN1)c1cc(OCC(F)(F)F)ccc1OCC(F)(F)F` (stereo not given), the Potency result was “inactive”.

Turning to `C[C@@H](O)[C@H]1C(=O)N2C(C(=O)O)=C([C@H]3CCCO3)S[C@H]12`, the Potency result was “inactive”.

Regarding `CC12CCC(C1)C(C)(C)C2O` (stereo not given), the Potency result was “inactive”.

Take `COC(=O)OC`: the Potency entry is “inactive”.

With `CCC(=O)O[C@@H]1C[C@H]2CC[C@]1(C)C2(C)C`, the Potency result is “inactive”.

Turning to `Nc1c(Br)cc([N+](=O)[O-])cc1Br`, the Potency result is “inactive”.

For `C=C1[C@H]2CC[C@@H]3[C@H]2C(C)(C)CCC[C@]13C`, the Potency entry was “inactive”.

Take `O=C(O)c1cc2ccccc2cc1O`: the Potency result was “inactive”.

On to `CCO/C([O-])=N/c1c[n+](N2CCOCC2)no1`, for which the Potency entry is “inactive”.

For `COC(=O)C1=C(C)NC(C)=C(C(=O)OCCN(C)Cc2ccccc2)C1c1cccc([N+](=O)[O-])c1` (stereo not given), the Potency entry was “inactive”.

As for `Cn1cnc2c1c(=O)[nH]c(=O)n2C`, the Potency result is “inactive”.

With `CCN(CC)S(=O)(=O)c1ccc(C(=O)O)cc1`, the Potency result was “inactive”.

In the case of `O=S(=O)(O)c1ccc2cc(O)c(S(=O)(=O)O)cc2c1`, the Potency entry is “inactive”.

Turning to `COc1ccc(C#N)cc1`, the Potency result is “inactive”.

`CCC(CC)C(C)CCOC(C)=O` (stereo not given): the Potency entry was “inactive”.

Take `CCCCCCCN`: the Potency entry was “inactive”.

As to `Clc1ccc2c(c1)Nc1ccccc1S2`, the Potency entry was “inactive”.

For `Nc1c2ccccc2nc2ccccc12`, the Potency entry was “inactive”.

For the compound `CC(=O)c1cccc([N+](=O)[O-])c1`, the Potency entry was “inactive”.

Consider `OC[C@H]1O[C@@H](O[C@H]2[C@H](O)[C@@H](O)[C@H](O)O[C@@H]2CO)[C@H](O)[C@@H](O)[C@H]1O`, for which the Potency entry was “inactive”.

As to `CCN[C@H]1CN(CCCOC)S(=O)(=O)c2sc(S(N)(=O)=O)cc21`, the Potency entry was “inactive”.

Consider `Cc1ccccc1S(N)(=O)=O`, for which the Potency entry is “inactive”.

As for `CN(C)c1ccc(C(=N)c2ccc(N(C)C)cc2)cc1`, the Potency entry was “inactive”.

On to `O=C1OCCO1`, for which the Potency entry is “inactive”.

`CC(=O)/C=C/c1ccco1`: the Potency result was “inactive”.

For `CC1=C(C=O)C(C)(C)CC=C1`, the Potency entry was “inactive”.

`CC(C)OC(=O)C(O)(CC(=O)O)CC(=O)O`: the Potency result was “inactive”.

Take `Cc1cccc(N(C)C)c1`: the Potency entry was “inactive”.

Take `CCCC(=O)OCC(COC(=O)CCC)OC(=O)CCC`: the Potency result was “inactive”.

With `CCCCCCCCCCCCCCO`, the Potency entry was “inactive”.
